Compounds without any hit were thinned out: in the full panel of roughly 79,000, 15% have a hit. Calls of active or inactive are those of the source. No stated cut-off is given here; in the data, active means growth inhibition above about 70%; inactive means the rest.
Tests used:
[1] = NCI Yeast Anticancer Drug Screen. Data for the rad52 strain (AID 147);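 further: 0% = growth of vehicle-treated control cultures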; conditions: S. cerevisiae rad52 mutant growth inhibition, active compounds read high
Summary of the method: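 Compounds are applied to a genetically defined yeast strain lacking normal DNA damage repair, and inhibition of growth is expressed relative to cultures given vehicle only.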

[2] = NCI Yeast Anticancer Drug Screen. Data for the wt1 strain (AID 149);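 further: 0% = growth of vehicle-treated wt1 cultures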; conditions: S. cerevisiae wt1 strain (SPY 50644) growth inhibition, active compounds read high
Summary of the method: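 Readout: yeast growth inhibition, normalised to vehicle controls, in the wt1 strain exposed to test compounds.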

[3] = NCI Yeast Anticancer Drug Screen. Data for the rad50EPP+ strain (AID 151);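 further: 0% = growth of vehicle-treated control cultures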; conditions: S. cerevisiae rad50 mutant strain, active compounds read high
Summary of the method: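 Compounds were applied to the rad50EPP+ yeast strain, which bears a defined DNA repair alteration, and growth inhibition was determined relative to vehicle-treated cultures.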

[4] = NCI Yeast Anticancer Drug Screen. Data for the mgt1 strain (AID 153); conditions: S. cerevisiae mgt1 mutant growth inhibition, active compounds read high
Summary of the method: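 Strain: mgt1 yeast, one of a set carrying defined DNA damage repair or cell cycle control alterations. Compound-treated growth compared with vehicle.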

[5] = NCI Yeast Anticancer Drug Screen. Data for the rad50 strain (AID 155);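 further: 0% = growth of vehicle-only cultures of the same strain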; conditions: S. cerevisiae rad50 strain growth inhibition, active compounds read high
Summary of the method: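 Compounds were tested on a yeast strain with an engineered DNA damage repair alteration; the reported value is growth inhibition normalised to vehicle treatment.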

[6] = NCI Yeast Anticancer Drug Screen. Data for the mec2-1 strain (AID 157); conditions: S. cerevisiae mec2-1 strain, active compounds read high
Summary of the method: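 Strain: mec2-1 (DNA repair/cell cycle alteration). Compound exposure, then growth measured; inhibition expressed relative to vehicle.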

[7] = NCI Yeast Anticancer Drug Screen. Data for the rad14 strain (AID 159);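 further: 0% = growth of vehicle-treated control cultures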; conditions: S. cerevisiae rad14 strain growth inhibition, active compounds read high
Summary of the method: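 Compound-treated yeast with a defined DNA-repair lesion; growth inhibition normalised to vehicle-treated cultures.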

[8] = NCI Yeast Anticancer Drug Screen. Data for the sgs1 mgt1 strain (AID 161);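 further: 0% = growth of cultures given vehicle only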; conditions: S. cerevisiae sgs1 mgt1 strain, active compounds read high
Summary of the method: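 Inhibition of yeast growth, normalised to vehicle-treated controls, is reported for a strain bearing genetic alterations in DNA damage repair.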

[9] = NCI Yeast Anticancer Drug Screen. Data for the CLN2oe strain (AID 163);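 further: 0% = growth of vehicle-only control cultures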; conditions: S. cerevisiae CLN2oe strain, active compounds read high
Summary of the method: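 Growth of a genetically modified yeast strain is measured after compound exposure and compared with cultures given vehicle alone.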

[10] = NCI Yeast Anticancer Drug Screen. Data for the cln2 rad14 strain (AID 165);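 further: 0% = growth equal to vehicle treated cultures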; conditions: S. cerevisiae cln2 rad14 strain, active compounds read high
Summary of the method: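 Compounds are applied to the cln2 rad14 yeast strain, and growth is then compared with that of vehicle-treated cultures to give inhibition.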

[11] = NCI Yeast Anticancer Drug Screen. Data for the bub3 strain (AID 167); conditions: S. cerevisiae bub3 mutant strain, active compounds read high
Summary of the method: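 Growth of a checkpoint-deficient yeast mutant is measured after compound exposure. Values represent inhibition relative to vehicle.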

[12] = NCI Yeast Anticancer Drug Screen. Data for the wt2 strain (AID 169);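 further: 0% = growth of vehicle-treated yeast cultures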; conditions: S. cerevisiae wt2 strain growth inhibition, active compounds read high
Summary of the method: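 This strain belongs to a panel of yeast strains with defined genetic alterations in DNA damage repair or cell cycle control. Compounds are applied, and growth inhibition is measured against vehicle-treated cultures.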

[13] = NCI Yeast Anticancer Drug Screen. Data for the mlh1 strain (AID 171);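 further: 0% = growth of vehicle-treated control cultures of the same strain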; conditions: S. cerevisiae mlh1 strain growth inhibition, active compounds read high
Summary of the method: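 Growth of the mutant yeast strain after compound exposure, expressed as inhibition relative to vehicle-only controls.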

[14] = NCI Yeast Anticancer Drug Screen. Data for the sgs1 strain (AID 173);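 further: 0% = growth of vehicle-only control cultures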; conditions: S. cerevisiae sgs1 mutant, active compounds read high
Summary of the method: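 Growth of a yeast strain bearing a defined genetic alteration is measured after compound treatment. Inhibition is expressed relative to vehicle-only controls.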

[15] = NCI Yeast Anticancer Drug Screen. Data for the mlh1 rad18 strain (AID 175); conditions: S. cerevisiae mlh1 rad18 strain growth inhibition, active compounds read high
Summary of the method: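 Read-out is yeast growth inhibition, calculated against vehicle-only controls. The compound was applied to a strain engineered with DNA damage repair alterations.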

[16] = NCI Yeast Anticancer Drug Screen. Data for the rad18 strain (AID 177); conditions: S. cerevisiae rad18 mutant growth inhibition, active compounds read high
Summary of the method: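 Growth of the mutant yeast strain after compound exposure, normalised to vehicle-only cultures.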

[17] = at 5.0 µM (retest, dose inferred, filed as 0.5)
[18] = at 50.0 µM (retest, dose inferred, filed as 5.0)

Measured: growth inhibition

CCOC(=O)C1=C(C(=O)OCC)C2(c3ccccc3)N(O1)c1ccccc1C2(C)C (stereo not drawn)
inactive: [1]; at 1.2 µM -3% | [1]; at 3.7 µM -2% | [1]; at 11.0 µM 0% | [1]; at 33.0 µM 3% | [2]; at 1.2 µM -2% | [2]; at 3.7 µM -5% | [2]; at 11.0 µM -4% | [2]; at 33.0 µM -1% | [2]; at 100.0 µM 54% | [3]; at 1.2 µM -6% | [3]; at 3.7 µM -7% | [3]; at 11.0 µM -5% | [3]; at 33.0 µM -6% | [3]; at 100.0 µM 15% | [4]; at 1.2 µM -1% | [4]; at 3.7 µM 0% | [4]; at 11.0 µM -1% | [4]; at 33.0 µM -3% | [5]; at 1.2 µM -1% | [5]; at 3.7 µM -2% | [5]; [17] 54% | [5]; at 11.0 µM -3% | [5]; at 33.0 µM -1% | [5]; [18] 54% | [5]; at 50.0 µM 63% | [5]; at 100.0 µM 67% | [6]; at 1.2 µM -3% | [6]; at 3.7 µM -3% | [6]; [17] 35% | [6]; at 11.0 µM -5% | [6]; at 33.0 µM -7% | [6]; [18] 35% | [6]; at 50.0 µM 27.5% | [7]; at 1.2 µM 0% | [7]; at 3.7 µM -4% | [7]; at 11.0 µM -3% | [7]; at 33.0 µM -8% | [7]; at 100.0 µM 62% | [9]; at 1.2 µM -4% | [9]; at 3.7 µM -2% | [9]; at 11.0 µM -4% | [9]; at 33.0 µM -5% | [10]; [17] 6% | [10]; [18] 6% | [10]; at 50.0 µM 43.3% | [11]; at 1.2 µM -6% | [11]; at 3.7 µM -5% | [11]; [17] 31% | [11]; at 11.0 µM 8% | [11]; at 33.0 µM 13% | [11]; [18] 31% | [11]; at 50.0 µM 44.4% | [12]; at 1.2 µM -2% | [12]; at 3.7 µM -3% | [12]; at 11.0 µM -2% | [12]; at 33.0 µM 0% | [13]; at 1.2 µM -3% | [13]; at 3.7 µM -6% | [13]; at 11.0 µM -5% | [13]; at 33.0 µM -3% | [14]; at 1.2 µM -5% | [14]; at 3.7 µM -5% | [14]; at 11.0 µM -6% | [14]; at 33.0 µM -2% | [15]; [17] 32% | [15]; [18] 32% | [15]; at 50.0 µM 15.4% | [16]; at 1.2 µM -4% | [16]; at 3.7 µM -11% | [16]; at 11.0 µM -12% | [16]; at 33.0 µM -4% | [16]; at 100.0 µM 68%
active: [1]; at 100.0 µM 71% | [4]; at 100.0 µM 78% | [6]; at 100.0 µM 74% | [8]; [17] 71% | [8]; [18] 71% | [8]; at 50.0 µM 79.8% | [9]; at 100.0 µM 79% | [11]; at 100.0 µM 77% | [12]; at 100.0 µM 75% | [13]; at 100.0 µM 80% | [14]; at 100.0 µM 81%

CS(=O)(=O)OCCN(CCOS(C)(=O)=O)c1ccc(C=O)cc1
active: [1]; at 33.0 µM 83% | [1]; at 100.0 µM 91% | [4]; at 100.0 µM 78% | [5]; at 33.0 µM 80% | [5]; [18] 84% | [5]; at 50.0 µM 79.3% | [5]; at 100.0 µM 92% | [6]; at 33.0 µM 75% | [6]; [18] 88% | [6]; at 50.0 µM 83.6% | [6]; at 100.0 µM 90% | [7]; at 33.0 µM 82% | [7]; at 100.0 µM 91% | [8]; [18] 80% | [8]; at 50.0 µM 79.4% | [10]; [18] 74% | [12]; at 100.0 µM 85% | [13]; at 100.0 µM 82% | [14]; at 33.0 µM 80% | [14]; at 100.0 µM 89% | [15]; [17] 76% | [15]; [18] 95% | [15]; at 50.0 µM 91% | [16]; at 1.2 µM 85% | [16]; at 3.7 µM 92% | [16]; at 11.0 µM 95% | [16]; at 33.0 µM 96% | [16]; at 100.0 µM 96%
inactive: [1]; at 1.2 µM 11% | [1]; at 3.7 µM 33% | [1]; at 11.0 µM 62% | [2]; at 1.2 µM 0% | [2]; at 3.7 µM -19% | [2]; at 11.0 µM 10% | [2]; at 33.0 µM 28% | [2]; at 100.0 µM 49% | [3]; at 1.2 µM 4% | [3]; at 3.7 µM 6% | [3]; at 11.0 µM 9% | [3]; at 33.0 µM 30% | [3]; at 100.0 µM 51% | [4]; at 1.2 µM 5% | [4]; at 3.7 µM 13% | [4]; at 11.0 µM 32% | [4]; at 33.0 µM 58% | [5]; at 1.2 µM 16% | [5]; at 3.7 µM 34% | [5]; [17] 33% | [5]; at 11.0 µM 60% | [6]; at 1.2 µM 8% | [6]; at 3.7 µM 20% | [6]; [17] 29% | [6]; at 11.0 µM 43% | [7]; at 1.2 µM 22% | [7]; at 3.7 µM 36% | [7]; at 11.0 µM 63% | [8]; [17] 26% | [9]; at 1.2 µM -10% | [9]; at 3.7 µM -1% | [9]; at 11.0 µM 15% | [9]; at 33.0 µM 35% | [9]; at 100.0 µM 65% | [10]; [17] 8% | [10]; at 50.0 µM 65.2% | [12]; at 1.2 µM -1% | [12]; at 3.7 µM 12% | [12]; at 11.0 µM 18% | [12]; at 33.0 µM 43% | [13]; at 1.2 µM 2% | [13]; at 3.7 µM 11% | [13]; at 11.0 µM 25% | [13]; at 33.0 µM 53% | [14]; at 1.2 µM 15% | [14]; at 3.7 µM 35% | [14]; at 11.0 µM 58%
